For 40 compounds, Potency and activity, negative = inhibition results are on record in PubChem BioAssay (Tox21).

Structures are written as SMILES. Records with an inconclusive call do not appear. Where a call stands in place of a potency, no number is given. Values without a mark were called inactive. Calls of active or inactive are those of the source. Calls come from the whole dose curve.
Potency is the fitted concentration of half-maximal effect.

Chain of Muscarinic acetylcholine receptor M1 (Homo sapiens) (P11229 whole entry, looked up): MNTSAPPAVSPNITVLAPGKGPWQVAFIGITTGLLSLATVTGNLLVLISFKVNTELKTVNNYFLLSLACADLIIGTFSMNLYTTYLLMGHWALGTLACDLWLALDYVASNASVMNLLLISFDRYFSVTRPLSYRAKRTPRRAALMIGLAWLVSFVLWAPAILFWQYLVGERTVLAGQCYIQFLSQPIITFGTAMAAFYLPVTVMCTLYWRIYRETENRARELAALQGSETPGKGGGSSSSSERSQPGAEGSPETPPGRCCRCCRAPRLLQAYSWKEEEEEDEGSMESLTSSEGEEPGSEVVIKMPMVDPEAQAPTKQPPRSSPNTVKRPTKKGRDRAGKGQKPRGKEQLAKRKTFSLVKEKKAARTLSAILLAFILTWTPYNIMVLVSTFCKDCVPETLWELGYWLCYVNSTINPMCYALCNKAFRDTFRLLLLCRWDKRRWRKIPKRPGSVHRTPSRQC

This experiment addresses Muscarinic acetylcholine receptor M1 (Homo sapiens) (UniProt P11229). Description: Cholinergic receptor muscarinic 1 (CHRM1) small molecule antagonists, cell-based qHTS assay (AID 1963588). Note: nearly all actives have a fitted effect of over 40% in size. The conditions noted are these: CHRM1-CHO antagonist mode, calcium flux fluorescence; series mostly up to 61.5 µM. The text has this: National Center for Advancing Translational Sciences [NCATS]
Division of Preclinical Innovation [DPI]
U.S. Environmental Protection Agency [EPA]
National Institutes of Environmental Health Sciences [NIEHS]
National Toxicology Program [NTP]
U.S. Food and Drug Administration [FDA]
The CHRM1 is a muscarinic receptor. This receptor plays a crucial role in learning and memory processes and has long been identified as a promising therapeutic target for the improvement of cognitive decline in Alzheimer's disease (AD). The CHRM1-CHO cell line stably expressing human muscarinic acetylcholine receptor M1 (CHRM1) can be used for screening agonists and antagonists of interactions between CHRM1 and its ligands. The CHRM1-CHO Calcium Flux Assay is a homogeneous fluorescence-based assay for detecting the intracellular calcium level using FDSS kinetic plate reader system.
Tox21 Assay Protocol Summary:
CHRM1-CHO cells were dispensed at 1000 cells/3uL/well in 1536-well black-clear bottom plates using a Multidrop Dispenser. After the assay plates were incubated at a 37 C/5% CO2 incubator for 18 h, 3 uL of Dye Loading Buffer was transferred to the assay plate by a Flying Reagent Dispenser. The assay plates were incubated at 37 C for 1h. For antagonist mode, 23 nL of compounds dissolved in DMSO, positive controls or DMSO only was transferred to the assay plate by a pin tool. After 5 min incubation at room temperature, 1.5 uL of acetylcholine at 50nM was added to each well. The fluorescence intensity in the plates was measured using FDSS 7000EX kinetic plate reader for 3 min at 1 sec intervals. Each test compound was measured at 15 concentrations in three independent runs.
(In general: Quantitative high-throughput screening tests each substance at several concentrations.)
Take `C=CC(=O)OCC(Br)CBr` (stereo not given): the Potency entry was “inactive”.
Same read-out and setting: as for `CCOC(=O)CS`, the entry is “inactive”; as for `O=C(OCCN1CCOCC1)c1cccnc1Nc1cccc(C(F)(F)F)c1`, “inactive”; as for `On1nnc2ccccc21`, “inactive”.
The same measure, in the same setting: as for `CCCOC(=O)c1ccc(O)cc1`, the entry is “inactive”; as for `O=C1c2ccccc2C(=O)N1CCl`, “inactive”.
Same read-out and setting: as for `O=C(O)CC(C(=O)O)S(=O)(=O)O` (stereo not given), the entry is “inactive”.
For `CC(=O)CC(c1ccc([N+](=O)[O-])cc1)c1c(O)c2ccccc2oc1=O` (stereo not given), the Potency result is “inactive”.
For the compound `CCCCCCCCCCn1cc[n+](CCCCCCCCCC)c1C`, the Potency was 2.98 µM (active).
As to `N#Cc1ccc(CC(=O)c2cccc(C(F)(F)F)c2)cc1`, the Potency result was “inactive”.
Still for that read-out and setting: with `Cc1nc2n(c(=O)c1CCN1CCC(c3noc4cc(F)ccc34)CC1)CCC[C@H]2O` the figure was 4.48 µM (active).
The same measure, in the same setting: as for `CN(CCOc1ccc(NS(C)(=O)=O)cc1)CCc1ccc(NS(C)(=O)=O)cc1`, the figure is 8.18 µM (active); as for `CC(C)(C)C1CCC(=O)CC1`, “inactive”.
Take `CCOC(=O)C1CC(=O)C(=C(O)C2CC2)C(=O)C1` (stereo not given): the Potency entry was “inactive”.
`CC1(C)CC(N)CC(C)(C)N1`: the Potency result was “inactive”.
Still for that read-out and setting: as for `CCN(CC)CCOCCOC(=O)C1(c2ccccc2)CCCC1`, the figure is 0.13 µM (active).
For the compound `CCCCNc1c(C(=O)OCC)c(C)nc2c1cnn2CC`, the Potency result is “inactive”.
Same read-out and setting: with `Oc1ccc(C2CNCCc3c2cc(O)c(O)c3Cl)cc1` (stereo not given) the entry was “inactive”; with `CC(C)C(=O)OCc1cccc(OC(=O)[C@@H]2N3C(=O)[C@@H](NC(=O)Cc4ccccc4)[C@H]3SC2(C)C)c1`, “inactive”.
Still for that read-out and setting: as for `CNCc1ccccc1`, the entry is “inactive”; as for `CC(C)C[C@H](NC(=O)OCC1c2ccccc2-c2ccccc21)C(=O)O`, “inactive”.
Take `O=C(O)Cc1sc(-c2ccccc2)nc1-c1ccc(Cl)cc1`: the Potency entry is “inactive”.
Same read-out and setting: as for `CCOC(=O)CC(CC(=O)OCC)(OC(C)=O)C(=O)OCC`, the entry is “inactive”.
The same measure, in the same setting: as for `C/C(=C\C(C)CC(C)CC(C)C)C1CC(=O)OC1=O` (stereo not given), the entry is “inactive”; as for `Cc1cccc(N(C)C(=S)Oc2ccc3c(c2)CCC3)c1`, “inactive”; as for `Cc1cccc(Oc2ccccc2)c1`, “inactive”.
On the same count and under the same terms, with `CCCCCCCCCCCCOC(=O)c1ccc(O)cc1` the entry was “inactive”.
Take `CN1Cc2cc(C(=O)N3CCC(C4CCNCC4)CC3)ccc2NC(CC(=O)O)C1=O` (stereo not given): the Potency is 1.3 µM (active).
The same measure, in the same setting: with `Cc1c(C(=O)NCCO)[n+](=O)c2ccccc2n1[O-]` the entry was “inactive”.
On to `[O]=[Bi]`, for which the activity, negative = inhibition is 3.36% [at 5.58 µM].
For `Cc1ccc(N(CCO)CCO)cc1`, the Potency entry is “inactive”.
Still for that read-out and setting: with `COc1ccc(C(=O)Nc2nc3ccccc3c(NCc3ccccc3)c2C#N)cc1` the entry was “inactive”; with `COC(C)(C)CCCC(C)CC=O` (stereo not given), “inactive”.
As to `NC(=O)C(=O)N/N=C/c1ccc([N+](=O)[O-])o1`, the Potency entry is “inactive”.
Regarding `COc1ccc(C(=O)Nc2ccccc2)cc1[N+](=O)[O-]`, the Potency entry is “inactive”.
For the compound `CC(=O)Nc1cc(S(=O)(=O)O)cc2cc(S(=O)(=O)O)c(N=Nc3ccccc3)c(O)c12`, the Potency entry is “inactive”.
On to `O=C(O)c1ccc2c(c1)nc(C(=O)NC1CCN(C3CC3)CC1)n2Cc1cc(-c2ccc(Cl)s2)on1`, for which the activity, negative = inhibition was -5% [at 12.6 µM].
In the case of `CC(C)(c1ccc(Oc2ccc3c(c2)C(=O)OC3=O)cc1)c1ccc(Oc2ccc3c(c2)C(=O)OC3=O)cc1`, the Potency was 37.3 µM (active).
The same measure, in the same setting: with `CC(C)CC(C)CC(C)CC(C)COC(=O)c1ccccc1C(=O)OCC(C)CC(C)CC(C)CC(C)C` (stereo not given) the entry was “inactive”.
With `CCCCCCCCCOC(=O)c1ccc(O)cc1`, the Potency entry was “inactive”.
